High-throughput results (PubChem)
JMJD2A Tudor inh – inhibitors of human JMJD2A Tudor domain | O75164 | AlphaScreen JMJD2A-Tudor / H3K4me3 peptide binding | Potency, µM (titrated, usually from 114 µM), without a hit: top-dose activity change, negative = inhibition, usual class: inhibitors | hit rate 4.4% among 390,000; note: % is set by controls: 0 for no effect and ±100 for the full control effect; nearly all actives have a fitted effect of over 50% in size
BAZ2B block – blocks human BAZ2B; Q9UIF8; AlphaScreen BAZ2B-H3K14Ac peptide displacement; Potency, µM (titrated, usually from 114 µM), inactives show at the top dose activity change, negative = inhibition, usual class: inhibitors; hit rate 4.4% among 360,000; AID 504333; note: % is set by controls: 0 for no effect and ±100 for the full control effect; nearly all actives have a fitted effect of over 60% in size
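AlphaScreen displacement of biotin-H3(5-23)K14Ac peptide (50 nM final) from BAZ2B (50 nM final) in PBS pH 7.4, 0.01% Tween-20; complex preformed 30 min RT, then compounds (top 110 uM) 30 min RT, beads 20 min dark.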
HP1b chromo inh – blocks HP1-beta chromodomain binding to methylated histone tails | P83916 | AlphaScreen HP1-beta / biotin-H3K9me3 peptide binding | Potency, µM (highest dose often 114 µM), without a hit: at the highest dose activity change, negative = inhibition, most hits filed as inhibitors | hit rate 0.56% among 390,000 | AID 540317; note: nearly all actives have a fitted effect of over 70% in size
Target sequence (P83916 whole entry, looked up): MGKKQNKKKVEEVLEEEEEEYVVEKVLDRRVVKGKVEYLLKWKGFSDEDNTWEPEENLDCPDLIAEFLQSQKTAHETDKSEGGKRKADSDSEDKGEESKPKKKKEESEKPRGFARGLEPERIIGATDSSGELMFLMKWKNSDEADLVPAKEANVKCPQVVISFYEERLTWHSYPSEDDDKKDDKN
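AlphaScreen: HP1-beta (50 nM) preformed 30 min with biotin-H3(1-18)K9me3 peptide (50 nM) in PBS pH 7.4, 0.01% Tween-20. Compound added for 30 min at RT, then streptavidin donor/nickel chelate acceptor beads (10 ug/mL) for 30 min.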
G9a inh – G9a (human) methyltransferase inhibition | G9a H3K9 monomethylation, AlphaScreen, 2 h | Potency, µM (titrated, usually from 102 µM), without a hit: at the top dose activity, negative = inhibition, usual class: inhibitors | Q96KQ7 | hit rate 8.8% among 350,000; note: % is set by controls: 0 for no effect and ±100 for the full control effect; nearly all actives have a fitted effect of over 75% in size
Target sequence (Q96KQ7 913-1193 limits assumed): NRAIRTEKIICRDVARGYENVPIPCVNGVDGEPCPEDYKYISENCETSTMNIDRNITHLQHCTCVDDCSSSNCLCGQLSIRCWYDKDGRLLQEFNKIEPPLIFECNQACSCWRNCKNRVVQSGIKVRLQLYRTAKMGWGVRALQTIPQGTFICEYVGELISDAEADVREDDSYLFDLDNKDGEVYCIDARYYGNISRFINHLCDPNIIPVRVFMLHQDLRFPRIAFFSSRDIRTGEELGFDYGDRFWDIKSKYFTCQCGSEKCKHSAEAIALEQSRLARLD
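Signal arises when biotinylated H3K9 peptide, once monomethylated, bridges streptavidin donor and antibody-captured acceptor beads. Enzyme at 20 nM was preincubated 15 min with test compounds; peptide 500 nM and SAM 20 uM then reacted for 2 h.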
L3MBTL1 block – inhibitors of human L3MBTL1. Q9Y468. AlphaScreen L3MBTL1–H3K9me1 peptide binding. Potency, µM (doses to about 57.1 µM), without a hit: at the highest dose activity, negative = inhibition, most hits filed as inhibitors. hit rate 0.66% among 230,000. AID 485360; note: % is set by controls: 0 for no effect and ±100 for the full control effect; nearly all actives have a fitted effect of over 60% in size
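L3MBTL1 (50 nM) pre-complexed 30 min with biotinylated H3(1-15)K9me1 peptide (75 nM), then compounds added for 30 min at room temperature; AlphaScreen streptavidin donor/nickel chelate acceptor beads (10 ug/mL final) read after 30 min dark incubation.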
Starred values were filed as active, the others as inactive; ? = inconclusive; . = not tested or not shown; [ ] = remark or other dose. The list is not random: actives were taken first. Their share in the collection is about 11%. Calls come from the whole dose curve; as a rule, active = well fitted inhibition curve with a large enough effect; inconclusive = small, poorly fitted or top-dose-only effect; inactive = no such curve, though single readings can be large or run the other way. Potency is the fitted concentration of half-maximal effect.

SMILES	JMJD2A Tudor inh	BAZ2B block	HP1b chromo inh	G9a inh	L3MBTL1 block
S=c1[nH]nc(-c2ccc(Cl)cc2)n1-c1ccc2c(c1)OCCO2	?	-33%	14%	1.8µM*	-7%
O=c1c(-c2cccs2)nc2cnc(N3CCNCC3)nc2n1C1CC1	.	.	.	5%[0.501 µM]	.
O=[N+]([O-])c1ccc(/C=N/Nc2nc(N3CCCCCC3)nc(N3CCCCCC3)n2)o1	?	?	-25%	10µM*	-21%
O=C(Nc1cccc2cccnc12)c1ccc(Br)cc1	79%	.	140%	.	.
COc1ccc(NCc2cc3ccccc3[nH]c2=O)cc1	?	?	-9%	50µM*	-6%
COC(=O)c1ccc(=O)c2nc3/c(=C/O)c(O)cc(=O)c3[nH]c12	0.63µM*	0.71µM*	-69%	0.79µM*	.
CCC(=O)Nc1cc(NC(=O)CSc2ncc(-c3ccc(F)cc3)n2Cc2ccco2)ccc1C	?	.	-12%	?	-10%
CNC(=S)N/N=C/c1cn(CCOc2ccccc2OC)c2ccccc12	-30%	?	-8%	8%[59 µM]	-18%
NC(Cc1cccc2nsnc12)C(=O)O (centres undefined)	7.1µM*	-5%	5%	?	2%
CN(C)S(=O)(=O)c1ccc(=S)[nH]c1	56µM*	.	?	1.4µM*	9%
Cn1c(-c2sc3cc(C(F)(F)F)cnc3c2-c2ccccn2)n[nH]c1=S	14µM*	-16%	23%	6.3µM*	-2%
CCN(Cc1nc(-c2ccc(OC)cc2)oc1C)S(=O)(=O)c1ccc(Cl)cc1	32%	?	?	13µM*	.
Cc1cc(C)cc(NC(=O)N2CCC3(CC2)Oc2ccccc2C(=O)N3Cc2ccccc2F)c1	-22%	2%	12%	-23%[59 µM]	.
CCOC(=O)c1ccc(N=c2ssnc2Cl)cc1	14µM*	28µM*	7.9µM*	1.8µM*	.
CCNC(=S)NS(=O)(=O)c1ccccc1	40µM*	?	-31%	28µM*	-4%
C/C(=N\Nc1ccc(Cl)c(C(=O)O)c1)c1ccc(Br)s1	28µM*	?	?	35µM*	.
Cc1ccc(C)n1-c1ccc(N2CCOCC2)c([N+](=O)[O-])c1	?	?	-18%	.	30%
FC(F)Oc1ccc(-c2csc(NNC3=NCCCCC3)n2)cc1	?	?	?	13µM*	-20%
Cc1cc(C(=O)NCc2ccccc2)c2c(C)nn(-c3cccc(F)c3)c2n1	6%	13%[57.1 µM]	46%	-3%[59 µM]	.
Cc1c(OCC(=O)NC(Cc2ccc(Cl)cc2)C(=O)O)ccc2c3c(c(=O)oc12)CCC3 (centres undefined)	-14%	-2%[57.1 µM]	33%	?	-2%
Cc1sc2c(c1C)CN(CCN1CCOCC1)CN2C(=O)c1ccccc1	-6%	7%	34%	-32%	.
COC(=O)COc1ccc(S(=O)(=O)N2CCCCC2)cc1[N+](=O)[O-]	-12%	-10%	0%	1%	6%
Cc1ccc(-n2c(N)c(C(=O)N3CCN(C)CC3)sc2=S)cc1	?	-24%	?	2µM*	-6%
O=C(CN1CCCCCCC1)N/N=C/c1ccc([N+](=O)[O-])o1	18µM*	50µM*	?	32µM*	?
COc1ccc(NC(=O)CSc2ncc(-c3ccc(F)cc3)n2Cc2ccco2)cc1	56µM*	32µM*	?	28µM*	?
SMILES	JMJD2A Tudor inh	BAZ2B block	HP1b chromo inh	G9a inh	L3MBTL1 block
COc1cccc(NC(=O)Cn2c(=O)oc3ccccc32)c1	-1%	6%	18%	8%[12.7 µM]	.
Cc1ccc(NC(=S)NCc2ccc(F)cc2)c(C)c1	-26%	-5%	26%	20%	-5%
Oc1ccc(O)c2c1C1c3ccccc3C2c2ccccc21	.	40µM*	.	3.5µM*	-12%
COc1cccc(-n2c(SCC(N)=O)nc3ccccc3c2=O)c1	-8%	-2%	32%	7%	3%
S=c1[nH]c2ccccc2n1CCOc1ccccc1	?	12%	-24%	.	25%
C(=N\N1CCN(Cc2ccccc2)CC1)/c1cccs1	?	?	-19%	?	-25%
O=C(NC(=S)N1CCCCC1CO)c1cc(Br)ccc1Cl (centres undefined)	7.9µM*	6%	-13%	?	3%
O=C(O)c1cccc2c1C(=O)c1ccccc1-2	-2%	-8%	12%	.	6%
O=C(NC(Nc1nc2ccc([N+](=O)[O-])cc2s1)(C(F)(F)F)C(F)(F)F)c1ccccc1Cl	?	-38%	3%	79µM*	-6%
O=C(O)CCc1ccc(-c2ccc(F)cc2)n1CC(=O)O	-29%	-2%	21%	45µM*	-15%
O=[N+]([O-])c1cccnc1N1CCC(c2cc(-c3ccc(Cl)cc3)n[nH]2)CC1	25µM*	50µM*	?	8.9µM*	.
C(=C\c1ccco1)/c1ccc2ccccc2n1	-5%	40µM*	?	.	14µM*
CCOC(=O)C1=C(C)N(c2ccc(OC)cc2)C(=O)/C1=C\c1ccc(O)c(OCC)c1	14µM*	50µM*	?	?	-16%
Cc1nc(CCNC(=O)CC2C(=O)NCCN2Cc2ccccc2)nc2c1CCC2 (centres undefined)	-26%	-34%	16%	50µM*	.
CNc1nc(N)c([N+](=O)[O-])c(N2CCCCCC2)n1	-19%	-19%	24%	8%[2.33 µM]	.
Cc1c(C)n(C)c2ccc(C(=O)NCCCN3CCCCC3)cc12	?	-27%[57.1 µM]	-3%	?	.
Cc1cc(=O)c2c(O)c3c(O)cc(O)c4c5c(O)cc(O)c6c(O)c7c(=O)cc(C)c8c1c2c(c34)c(c65)c78	.	.	.	8.9µM*	.
COCCNc1oc(-c2ccco2)nc1S(=O)(=O)c1ccccc1	-15%	-10%	24%	?	.
CSc1nc(C)cc(Nc2c(C)cc(C)cc2C)n1	0%	-8%	47%	-4%[59 µM]	.
Cc1ccc(C)c(OCC(=O)Nc2ccc(S(=O)(=O)Nc3ccccn3)cc2)c1	-23%[57.1 µM]	-5%	-16%	50µM*	-5%
COc1ccc(F)cc1S(=O)(=O)Nc1ccc(C)cc1	0%	4%	11%	5%[12.7 µM]	13%
Cc1ccc(OCCn2ccnc2)c(C)c1	-25%	-37%	33%	71µM*	.
